CBFb RUNX1 block: inhibitors of human CBF-beta and RUNX1 interaction | Q01196+Q13951 | AlphaScreen CBFb-His/RUNX1-biotin binding, biochemical | Potency, µM (series often up to 59.8 µM), for the others: at the highest dose activity, negative = inhibition, actives largely listed as inhibitors | 230,000 tested, under 10 active; further: % of control where 0% means no effect
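AlphaScreen binding: CBFb-His and RUNX1-biotin (30 nM each) preincubated 20 min, compound added for 15 min, then nickel and streptavidin beads for 90 min, all at room temperature. Disruption of the interaction by any mechanism counts as activity.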
PTAP TSG101 blk: blocks PTAP/TSG101 interaction to inhibit HIV-1 budding. Potency, µM (highest dose often 115 µM), for the others: top-dose activity change, negative = inhibition, most hits filed as inhibitors. AID 493005. 340,000 tested, under 10 active. Fluorescence polarization, FITC-PTAP peptide / Tsg101 binding. Q99816; active means well fitted inhibition curve with a large enough effect in the main read-out, with a control signal flat, not every such curve was filed as active; inconclusive means small, poorly fitted or top-dose-only effect, or effect the other way, or a change in a side signal; inactive means no such curve, though single readings can be large or run the other way; further: potency means the concentration at half of the fitted maximal effect; % of control where 0% means no effect
Target sequence (Q99816 whole entry, looked up): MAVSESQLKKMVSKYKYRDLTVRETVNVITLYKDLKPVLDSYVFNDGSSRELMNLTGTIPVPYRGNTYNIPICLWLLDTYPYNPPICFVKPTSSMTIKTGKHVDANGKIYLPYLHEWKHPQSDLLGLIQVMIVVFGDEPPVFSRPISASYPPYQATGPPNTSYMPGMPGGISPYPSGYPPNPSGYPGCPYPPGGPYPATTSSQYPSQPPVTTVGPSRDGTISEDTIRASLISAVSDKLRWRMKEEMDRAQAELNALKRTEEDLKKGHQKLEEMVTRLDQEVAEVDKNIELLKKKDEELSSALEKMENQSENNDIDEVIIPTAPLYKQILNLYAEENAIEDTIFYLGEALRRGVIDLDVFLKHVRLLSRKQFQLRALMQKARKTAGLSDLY
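Tsg101 binding domain (10 uM final) was mixed with compound and a FITC-labeled PTAP peptide (50 nM final) in HEPES pH 7.5 buffer with NaCl, Tween 20, EDTA and TCEP; fluorescence polarization was read after 20 min at r.t.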
AT treatment: candidate therapy for ataxia-telangiectasia; F2112 A-T fibroblasts, KAP-1 phosphorylation AlphaLISA; neocarzinostatin DNA damage 30 min before lysis; Potency, µM (titrated, usually from 57.5 µM), for the others: top-dose activation, hits mostly activators; hit rate 0.19% among 320,000; AID 485349; further: potency means the concentration at half of the fitted maximal effect; % of control where 0% means no effect; nearly all actives have a fitted effect of over 45% in size
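hTERT-immortalized A-T patient fibroblasts (F2112), 500 cells/well in OPTI-MEM, 1% FBS, got compounds for 60 min, then NCS for 30 min at 37C. Lysates were then assayed for phospho-KAP-1 by AlphaLISA (anti-pKAP1 donor, anti-KAP1 acceptor beads), 6 hr at 25C.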
IMPase Li inh: cell-permeable IMPase inhibitors with lithium potentiation; CHO-M1 cells, IP1 TR-FRET (IP-One), carbachol + lithium; Potency, µM (doses to about 59.4 µM), for inactives: at the top dose activity, negative = IMPase inhibition, usual class: inhibitors; hit rate 0.35% among 210,000;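 further: IP1 builds up when IMPase is blocked and the TR-FRET signal falls; potency means the concentration at half of the fitted maximal effect; plate controls were basal vehicle for no effect and high inhibitor control for full effect; nearly all actives have a fitted effect of over 50% in size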
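CHO-M1, 2000 cells/well, 16–30 h culture; cpd + low Li+, 30 min 37C; lysis with d2-IP1/Eu-anti-IP1 Ab, 10 min RT; TR-FRET 665/620 ratio and 620 channel; AC50 via Hill.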
* hit, by the source's call; [ ] = remark or other dose. An excerpt weighted towards active compounds, which were near 0.37% of everything screened. Unless noted, the call rests on the fitted dose curve; in most records, active means well fitted curve in the direction sought with a large enough effect; inconclusive means small, poorly fitted or top-dose-only effect, or another doubt; inactive means no such curve, though single readings can be large; an effect the other way counts as inactive or inconclusive.

`Nc1[nH]c(N=NC(=O)c2ccccc2O)c2ccccc12` gave CBFb RUNX1 block -16.4%, PTAP TSG101 blk -1.6%, AT treatment -5.1% and IMPase Li inh 12.5%.
N#Cc1cccc(NC(=O)CN2NS(=O)(=O)c3ccccc3C2=O)c1 was read as CBFb RUNX1 block -2.4%, PTAP TSG101 blk 0.8% and IMPase Li inh 7.2%[38.3 µM].
For O=C(Cn1c(=O)n(Cc2ccc(F)cc2)c(=O)c2ccccc21)NCC1CCCO1 (stereo unspecified) the results were PTAP TSG101 blk 0.0% and AT treatment -1.4%.
`COC(=O)Cc1c(C)c2ccc(O)c(CNCc3ccc(OC)c(OC)c3)c2oc1=O` gave PTAP TSG101 blk -1.2% and AT treatment 46.7%.
For CN(C)C(C)(C)C#CCC(c1ccccc1)c1ccccc1 the results were CBFb RUNX1 block -16.1%, PTAP TSG101 blk -1.0%, AT treatment -1.2% and IMPase Li inh 23.2%.
Screening O=c1c2oc3ccccc3c2[nH]c(=S)n1-c1ccc(F)cc1 returned CBFb RUNX1 block 7.1%, PTAP TSG101 blk -0.6%, AT treatment -3.9% and IMPase Li inh 11.2µM*.
`COc1ccc(-n2c(-c3cccc(OC)c3)nc(=S)c3c2CCCC3)cc1` gave CBFb RUNX1 block 2.4%, PTAP TSG101 blk -6.5%, AT treatment -10.0% and IMPase Li inh 7.94µM*.
COc1ccc(C2C(C#N)=C(SC)NC3=C2C(=O)CC(C)(C)C3)cc1 (stereo unspecified) was read as CBFb RUNX1 block 5.0%, PTAP TSG101 blk 1.4%, AT treatment 1.2% and IMPase Li inh -3.6%[38.3 µM].
Screening O=C(COC(=O)c1cccc2ccccc12)Nc1ncc(C(F)(F)F)cc1Cl returned CBFb RUNX1 block -2.8%, PTAP TSG101 blk -0.3% and IMPase Li inh inconclusive.
For CCCOc1ccc(/C(O)=C2/C(=O)C(=O)N(CCCOC)C2c2cccnc2)cc1 (stereo unspecified) the results were CBFb RUNX1 block 16.3%, PTAP TSG101 blk -3.8%, AT treatment -7.1% and IMPase Li inh 10µM*.
CCCS(=O)(=O)N1CCN(c2cc3c(cc2[N+](=O)[O-])n(C)c(=O)n3C)CC1 was read as CBFb RUNX1 block 3.2%, PTAP TSG101 blk -3.1%, AT treatment -1.4% and IMPase Li inh 2.9%.
`Cc1cccc(C)c1NC(=O)c1c[nH]c2ccccc12` gave PTAP TSG101 blk 4.1% and AT treatment -3.3%.
Screening CCN1/C(=C2\OC(=S)N(C)C2=O)Sc2ccccc21 returned CBFb RUNX1 block -8.1%, PTAP TSG101 blk -3.8%, AT treatment 0.2% and IMPase Li inh 11.2µM*.
`CC(=O)c1cc2cc(O)ccc2o1` gave CBFb RUNX1 block 1.8%, PTAP TSG101 blk -0.1%, AT treatment -1.6% and IMPase Li inh 11.2µM*.
COc1cc2oc(=O)c3c(c2cc1OCC(=O)c1c(C)n(C)c2ccccc12)CCCC3 was read as CBFb RUNX1 block 12.5%, PTAP TSG101 blk 0.7%, AT treatment 3.8% and IMPase Li inh 10µM*.
For CCOc1cccc(-c2nnc(SCC(=O)Nc3ccc(OC)c(OC)c3)n2N)c1 the results were CBFb RUNX1 block -0.5%, PTAP TSG101 blk -15.9%, AT treatment 6.8% and IMPase Li inh 1.2%[38.3 µM].
CCOc1ccc(/C(O)=C2/C(=O)C(=O)N(CCOCCO)C2c2ccc(F)cc2)cc1 (stereo unspecified) was read as CBFb RUNX1 block -1.5%, PTAP TSG101 blk -1.1%, AT treatment -2.9% and IMPase Li inh 11.2µM*.
For C=CCSc1nc2ccccc2n1C(=O)/C=C/c1ccc(OC)c(OC)c1 the results were CBFb RUNX1 block -1.6%, PTAP TSG101 blk -0.5%, AT treatment 31.6µM* and IMPase Li inh 4.2%[38.3 µM].
Screening Cc1ccc2cc(CCNC(=O)CC(C)(C)C)c(=O)[nH]c2c1C returned CBFb RUNX1 block 4.3%, PTAP TSG101 blk -0.6%, AT treatment 6.2% and IMPase Li inh 12.6µM*.
`Cc1nc2sc(C(N)=O)c(N)c2c2c1CCCC2` gave CBFb RUNX1 block 6.5%, PTAP TSG101 blk -0.5% and AT treatment 8.91µM*.
Screening CCN(CC)Cc1c(O)ccc2c(C)c(CC(=O)OC)c(=O)oc12 returned CBFb RUNX1 block -1.1%, PTAP TSG101 blk -6.6% and IMPase Li inh 10µM*.
`C=CC[C@@H]1Cc2c(Br)ccc(Br)c2[C@@H](CC=C)N1` gave CBFb RUNX1 block -9.9%, PTAP TSG101 blk 0.0%, AT treatment 39.8µM* and IMPase Li inh 8.2%.
O=C1CN(Cc2nc3cc(Cl)ccc3c(=O)[nH]2)CCN1 was read as CBFb RUNX1 block 14.5%, PTAP TSG101 blk -10.7% and AT treatment inconclusive.
`CN(C)S(=O)(=O)c1cccc(NC(=O)c2ccc3nccnc3c2)c1` gave CBFb RUNX1 block 7.1%, PTAP TSG101 blk -3.5% and AT treatment 15.8µM*.
Screening O=C(COc1ccc2ccccc2c1Br)NNC(=O)Nc1ccccc1 returned CBFb RUNX1 block 1.9%, AT treatment 0.8% and IMPase Li inh 11.2µM*.
Screening CN(C)S(=O)(=O)c1cccc(NC(=O)c2ccc(N3CCCC3=O)cc2)c1 returned PTAP TSG101 blk -6.1% and AT treatment 6.6%.
`CC(=O)N(/N=C/c1ccc([N+](=O)[O-])o1)c1nc2ccccc2c(=O)n1-c1ccccc1` gave CBFb RUNX1 block 12.7%, PTAP TSG101 blk -1.5% and AT treatment 12.6µM*.
Screening COC(=O)c1cc(Br)c(=O)n(-c2ccc(C(C)=O)cc2)c1 returned CBFb RUNX1 block 4.0%, AT treatment -0.8% and IMPase Li inh -20.0%[38.3 µM].
CCc1ccc(NC(=O)CSc2ccc(-c3cccnc3)nn2)cc1 was read as PTAP TSG101 blk -4.5% and AT treatment 27.4%.
For COC(=O)CSc1nc(-c2ccccc2)nc2ccc(F)cc12 the results were CBFb RUNX1 block 0.7%, PTAP TSG101 blk -4.4%, AT treatment 19.1% and IMPase Li inh inconclusive.
`O=S(=O)(c1ccccc1)N1CCN(c2cc(-c3ccccc3)nc3ncnn23)CC1` gave CBFb RUNX1 block 8.7%, PTAP TSG101 blk -0.7%, AT treatment 4.4% and IMPase Li inh 13.3%[38.3 µM].
Cc1cc(C)n(-c2nnc(Cl)c3ccccc23)n1 was read as CBFb RUNX1 block 9.6%, PTAP TSG101 blk -6.0%, AT treatment -5.4% and IMPase Li inh -1.1%.
`O=C(COc1ccccc1)Nc1ccc(-c2nnc(-c3ccco3)o2)cc1` gave CBFb RUNX1 block 1.2%, PTAP TSG101 blk 0.6%, AT treatment 2.2% and IMPase Li inh 12.6µM*.
Screening S=c1nc[nH]c2c1sc1nc(N3CCOCC3)c3c(c12)CCCC3 returned CBFb RUNX1 block 3.0%, PTAP TSG101 blk -0.8%, AT treatment -1.4% and IMPase Li inh 11.2µM*.
